# Target: EFNB2
# Test: pooled miR-30 sensor sort-seq; sequence = guide strand
# Details: shRNA
# Further: reference of the scale not given here.
row,Sequence,sensor-assay potency score (higher = more potent)
1,AATTCTTGAAACTTGATGGTGA,0.644
2,TAAAAAACCAACATTGCTCTAT,0.0453
3,TTAATAGTGCATCTGTCTGCTT,-0.0531

# Target: EGFLAM
# Test: as above
# Details: shRNA
row,Sequence,sensor-assay potency score (higher = more potent)
1,TCTCTGTAGAGCATAACCGTGT,-0.368
2,TTGATGTGTGATCTCTGGCAGC,-0.345
3,TAAGCTGCTATGCTCACACGAT,-0.515
4,ATAACAATATCTTCTGAGCAGC,-1.01
5,TTAGATATAGACATCTTCTTGC,0.604
6,TGAATCACAACACAGTCACTGA,-0.715
7,ATCTCTGTAGAGCATAACCGTG,-1.58
8,ACACATTTGATCTTGATCCTGA,0.527
9,TTGAGGTCCACTTCTTGTCGAA,-0.198
10,TAGTCATTGACACAGAAGCTGT,-1.47
11,TTCTTGTCGAAATCTGGCCTGA,-0.665
12,TAGAGCATAACCGTGTGCCAAC,-1.37

# Target: EGF
# Test: as above
# Details: shRNA
row,Sequence,sensor-assay potency score (higher = more potent)
1,TTGCAAACAAATTATGCTGTGT,0.205
2,TACTGTAATGATTCCTTCCTGT,0.571
3,TTCATTAACATCTTCACAGTAC,0.809
4,AAACAAGTTGATGACATCGTTT,-0.985
5,TTAGATCAACTTCACCACCTGC,-0.392
6,TATATTACATACTCTCTCTTGC,0.906
7,TTAATTCTAACCATGTCCTTTC,-0.226
8,TTCTCTGTTGTACTGAATCCAA,-0.8
9,TATCAGAACATAGTTTTCCATC,-1.09
10,TATCGGGTGAGGAACAACCGCT,-0.49
11,TTAGTGATTATTTTGGAACGTT,0.208
12,TTACTTACAATCTTGTAACTGA,0.581
13,TTGTCTTTCTAAATCCACCCAA,0.0842
14,TAAATTTTGAAACTACTGGCAA,-0.0191
15,TAATGTGGACAGAACCTCCATC,-0.544
16,TTGACCAAATAACTTCTTCATT,-1.32
17,TAAACCTTTCTACTGGATCAAC,-1.16
18,TTCTGTAATGTTATCTTCTGAC,-0.544
19,TTGAGAATTGGCAAACAGCAAA,-1.09
20,TTACATACTCTCTCTTGCCTTG,-0.0399
21,TTGAGTAGGTGATTAGTCGTAG,0.0164
22,TCTTCTGACACTCTAGTCTTGG,-0.41
23,TAAATCACTCCTTCCAATCAGA,-0.116

# Source: the OligoGym collection
